TDP1 cell noCPT: qHTS for Inhibitors of human tyrosyl-DNA phosphodiesterase 1 (TDP1): qHTS in cells in absence of CPT | DT40 Tdp1-/- hTDP1 cells, no CPT, ATP luminescence, 48 h | Potency, µM (series often up to 46.2 µM), hits mostly inhibitors | actives 15% (n = 420,000) | AID 686978, 2013; further: nearly all actives have a fitted effect of over 55% in size
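DT40 Tdp1-/-;hTDP1 cells, no CPT (DMSO vehicle only), 400 cells/well; compounds pin-transferred; ≥48 hr, 37 °C; CellTiter-Glo 30 min RT dark, luminescence read.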
DT40 TDP1 CPT: DT40-hTDP1 cell growth loss with CPT; chicken DT40 Tdp1-/-;hTDP1 cells + 20 nM CPT, ATP luminescence, 48 h; Potency, µM (series often up to 46.2 µM), hits mostly inhibitors; actives 12% (n = 420,000); AID 686979; further: nearly all actives have a fitted effect of over 55% in size
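Chicken DT40 Tdp1-/- cells stably complemented with human TDP1 were seeded at 400 cells/well in medium containing 20 nM camptothecin, exposed to pin-transferred compounds, and grown at 37 °C for at least 48 hr. Viability was read as ATP luminescence.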
HepG2 viability: counter-screen for TGF-b inhibitors: cytotoxicity in HepG2 cells; HepG2 CAGA-GFP viability, ATP luminescence, 18 h; actives 0.76% (n = 410,000); Potency, µM (series often up to 46.1 µM), actives largely listed as cytotoxic
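CellTiter-Glo luminescence gave cytotoxicity after 18 hours at 37 degrees C. The cells were HepG2 CAGA-GFP in 1% FBS DMEM, stimulated with 500 pg/mL TGF-beta after compound addition. %Activity was normalised to no-cell wells (complete cell-killing) and DMSO (no toxicity), and curves were fitted and classified.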
IL-1B inflam inh: inflammasome signaling inhibition, IL-1 beta readout | THP-1 LPS/ATP IL-1B secretion, AlphaLISA, 16 h; hits give low values | activity change, % at 57.5 µM | actives 4.7% (n = 360,000); in the data active means activity change below about -50%; inconclusive means mostly about -30% to -49%
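Secreted IL-1B measured by AlphaLISA bead assay after 16 h compound exposure of THP-1 cells; compounds (final up to 57.5 uM) added 1 h before LPS (250 ng/mL) and ATP (1.25 mM) stimulation; lower signal means less secretion.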
ASM inhibitor: blocks human secretory acid sphingomyelinase. P17405. placental ASM, HMU-PC fluorogenic substrate, 60 min. actives 0.006% (n = 340,000). Potency, µM (top dose mostly 57.5 µM), most hits filed as inhibitors
Target sequence (P17405 47-631 limits assumed): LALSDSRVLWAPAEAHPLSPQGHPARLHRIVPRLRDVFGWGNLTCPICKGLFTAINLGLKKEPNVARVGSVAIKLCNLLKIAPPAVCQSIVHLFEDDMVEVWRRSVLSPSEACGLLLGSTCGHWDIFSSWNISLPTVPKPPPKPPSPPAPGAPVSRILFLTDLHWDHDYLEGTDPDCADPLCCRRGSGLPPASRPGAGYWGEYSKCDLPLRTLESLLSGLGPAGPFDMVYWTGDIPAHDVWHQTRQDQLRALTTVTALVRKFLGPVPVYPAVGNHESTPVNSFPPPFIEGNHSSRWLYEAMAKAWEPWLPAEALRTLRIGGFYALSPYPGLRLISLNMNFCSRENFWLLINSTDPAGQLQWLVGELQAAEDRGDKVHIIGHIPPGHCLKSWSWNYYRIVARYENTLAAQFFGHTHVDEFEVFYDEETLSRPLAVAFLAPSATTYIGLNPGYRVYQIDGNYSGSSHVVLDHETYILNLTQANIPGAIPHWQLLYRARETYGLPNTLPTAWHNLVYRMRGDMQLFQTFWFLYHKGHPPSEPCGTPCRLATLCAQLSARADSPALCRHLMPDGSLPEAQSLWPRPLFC
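Human placenta-derived ASM enzyme was preincubated with compound for 10 minutes at room temperature, then given fluorogenic substrate HMU-PC0 (9 uM final) for 60 minutes at 37 °C; a pH 10 stop preceded fluorescence reading at Ex 386/Em 447 nm.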
TGFb SMAD3 inh: inhibitors of TGF-b signaling; Potency, µM (top dose mostly 46.1 µM), actives largely listed as inhibitors; actives 1.2% (n = 410,000); HepG2 CAGA-GFP TGF-b/SMAD3 reporter, GFP fluorescence, 18 h; TGF-beta stimulated, 500 pg/mL final; further: nearly all actives have a fitted effect of over 65% in size
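Smad-responsive CAGA-GFP expression was quantified in HEPG2 cells exposed to compounds and 500 pg/mL final TGF-beta for 18 h at 37 degrees C; unstimulated wells defined full inhibition.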
Hits are given with their value; . = inactive; ? = inconclusive; / = not tested or not shown; ! = not active in a repeat; [ ] = remark or other dose. This is a sample that favours compounds with a hit; in the whole collection about 19% have one here. Unless noted, the call rests on the fitted dose curve; in most records, active means well fitted curve in the direction sought with a large enough effect; inconclusive means small, poorly fitted or top-dose-only effect, or another doubt; inactive means no such curve, though single readings can be large; an effect the other way counts as inactive or inconclusive.

SMILES	TDP1 cell noCPT	DT40 TDP1 CPT	HepG2 viability	IL-1B inflam inh	ASM inhibitor	TGFb SMAD3 inh
C[C@@H]1CN([C@H](C)CO)C(=O)CCCn2nncc2CO[C@H]1CN(C)S(=O)(=O)c1ccc(F)cc1	?	.	.	.	/	.
Cc1cccc(CCNC(=O)c2cc(S(=O)(=O)N3CCCCC3)c[nH]2)c1	?	18.4µM	.	.	.	.
CCOc1ccc2nc3ccc4[nH]onc4c3c2c1	?	?	.	?	.	.
CC(Oc1ccc2c(-c3ccccc3)cc(=O)oc2c1)C(=O)NCC(O)c1ccccc1 (centres undefined)	?	?	.	.	.	.
CCCC(=O)NC(=S)Nc1c(C)cc(Br)cc1C	16µM	?	.	.	.	.
CSc1ccc(CNC(=O)C2(C)CCCN(C(C)C)C2)cc1 (centres undefined)	.	.	.	.	/	.
COc1ccc(-c2cnc(C)o2)cc1S(=O)(=O)Nc1cccc(C(F)(F)F)c1	?	?	.	/	/	.
CCOC(=O)C1CCN(C(=O)c2ccc(OCC)c(OCC)c2)CC1	.	?	.	.	.	.
O=[N+]([O-])c1ccc(-c2nn(-c3ccccc3)cc2/C=N/n2c(-c3ccncc3)n[nH]c2=S)cc1	18µM	?	.	.	.	.
Cc1ccc(CCNC(=O)C2CCC(=O)N(CC3CCCCC3)C2)cc1 (centres undefined)	.	.	.	.	/	?
N#Cc1cnc2cc(-c3ccccc3)nn2c1N	.	.	.	.	.	.
Cc1cccn2c(=O)c(C(=O)NC3CCCCC3)c(O)nc12	18µM	18µM	.	.	.	.
CCOC(=O)[C@]12CCCC=C1N(Cc1ccc3c(c1)OCO3)C(=O)[C@H](CC(=O)NCC13CC4CC(CC(C4)C1)C3)C2	23.1µM	?	/	.	/	/
CCC[N+](CC#Cc1ccccc1)(CCC)CC(=O)OCC	.	.	.	.	.	.
CCc1ccc(C(=O)CC2(O)C(=O)N(CCc3ccccc3)c3ccc(Cl)cc32)cc1 (centres undefined)	16µM	18µM	20µM	/	/	13µM
Cn1c(-c2ccccc2)cnc1NCc1cc(Cl)ccc1O	.	.	.	-55	.	.
COc1cc(-c2nc(SCC(=O)Nc3ccc(C)cc3)c(-c3ccc(F)cc3)[nH]2)cc(OC)c1OC	14.6µM	?	.	/	/	?
CC(C)=CCC[C@H](C)C[C@@H]1CC2=C(C(=O)OC(C)(C)O2)[C@H](c2ccc(F)cc2)O1	?	?	.	.	/	.
Cc1cc(CNC(=O)Cn2nc(C)c([N+](=O)[O-])c2C)c2ccccc2n1	?	?	.	.	.	.
O/N=C/c1cn(-c2ccccc2)nc1-c1ccccc1	?	?	.	.	.	?
Cc1c(C(=O)O)cccc1-c1ccc(/C=C2/NC(=O)N(c3ccccc3)C2=O)o1	?	?	.	.	.	.
Cc1ccc(N)cc1O	6.9µM!	7.7µM!	.	.	.	?
Cc1nc2ccc(Br)cc2c2c1CC(CO)O2 (centres undefined)	.	.	.	.	.	.
CCOC(=O)[C@]12CCC=C1N(Cc1cccc3ccccc13)C(=O)[C@H](CC(=O)NCCc1ccccc1OC)C2	18µM	?	/	?	/	/
C=CCn1c(N)cc(=O)nc1SC(CC)C(=O)Nc1ccc(C(C)=O)cc1 (centres undefined)	.	.	.	.	.	.
SMILES	TDP1 cell noCPT	DT40 TDP1 CPT	HepG2 viability	IL-1B inflam inh	ASM inhibitor	TGFb SMAD3 inh
CCN(c1ccccc1)c1nnc(NC(=O)Nc2ccc(C)cc2)s1	16.4µM	13µM	.	/	/	.
O=c1c2ccccc2nc(-c2cccs2)n1-c1cccc2ccccc12	21µM	?	.	.	.	.
CCOC(=O)c1c(-c2ccc(OC)cc2)oc2ccc(O)cc12	?	.	.	.	.	.
C#CCNC(=O)C[C@@H]1C[C@@]2(C(=O)OCC)CCC=C2N(Cc2cccc3ccccc23)C1=O	16µM	?	/	.	/	/
O=c1oc(-c2ccc(Cl)cc2[N+](=O)[O-])nc2ccccc12	?	?	.	.	/	.
COP(=O)(OC)C(=NNS(=O)(=O)c1ccc(C)cc1)c1ccccc1	.	.	.	.	/	.
Cc1ccc2c(c1)/C(=C/c1ccccc1C)C(=O)N2	?	.	.	-100	.	.
CCc1c(C)c2ccc(O)c(CN3CCN(c4ccccc4)CC3)c2oc1=O	20.6µM	14.6µM	.	/	/	/
COc1ccc2oc(=O)c(-c3cn4c(n3)sc3cc(F)ccc34)cc2c1	.	.	.	/	/	.
CC(C)N=C1NN=C(c2ccc(Cl)c(Cl)c2)CS1	?	?	.	-74	.	?
CCc1ccc([C@@H]2CC(=O)[C@@H]3CN(S(=O)(=O)c4ccc(Cl)cc4)[C@H](c4ccc(C)cc4)C[C@@H]3N2S(=O)(=O)c2ccc(C)cc2)cc1	.	.	.	.	/	.
Cn1c(SCC(=O)O)nnc1-c1cccc(NC(=O)c2cccc3ccccc23)c1	.	.	.	.	.	.
Cc1ccc(OCC(=O)Nc2nnc(C3CCCO3)s2)c(Br)c1 (centres undefined)	.	.	.	.	.	.
Cc1ccc(C)c(OCC(O)CN2CCc3ccccc3C2)c1C (centres undefined)	3.7µM	6.5µM	.	.	.	?
c1ccc(-c2cc(NCCN3CCCCC3)c3ccccc3n2)cc1	16µM	23µM	.	-99	.	?
COc1ncc2nc(CCc3ccccc3)c(=O)n(Cc3ccc(F)cc3)c2n1	23.1µM	?	/	/	/	/
C1=C/C(=C2/C=Cc3ccccc32)c2ccccc2N1	.	?	.	/	/	?
Cc1ccc(CNC(=O)CN2N=C(c3ccc(C)cc3)CCC2=O)cc1	.	.	.	/	/	.
Oc1ccc(/C(Cc2ccc3ccccc3n2)=N\Nc2ccccc2)c(O)c1	23µM	?	.	-98	.	?
COc1cccc(-c2cc(C(=O)NCC3CCCO3)c3cc(C)cc(C)c3n2)c1 (centres undefined)	26µM	23µM	.	.	.	.
Oc1cccc(/C=N/NC(=S)Nc2cccnc2)c1O	4.6µM	2.3µM	.	-96	.	.
O=C(CCCCCCCC(=O)N1CCCCCC1)N1CCCCCC1	?	23µM	.	.	.	.
CC1CN(CCCCOc2ccc(Cl)c3ccccc23)CC(C)O1 (centres undefined)	10µM	?	.	?	.	16µM
CN(Cc1ccco1)c1nc(-c2ccoc2)nc2ccccc12	.	?	/	/	/	/

Screens deposited in PubChem BioAssay by National Center for Advancing Translational Sciences (NCATS).
